About 2,100 (3.2%) of roughly 65,000 compounds showed an effect of 50% or more. The median lay at about -52%. The list comes from a sample in which strong results are over-represented; it also holds similar structures and randomly drawn compounds.
What follows are compounds tested on Plasmodium falciparum (assay: Screen against P. falciparum Asexual Blood Stage (ABS), at 5uM). Conditions: tested at 5 uM.
Assay type: functional, Dd2
For O=C1CC(c2ccccc2)c2cnn(C3CCCC3)c2N1 (stereo unspecified), the INHIBITION was -173%.
CCN1CCC(CC(=O)NCc2nc(C)cc(C)n2)CC1 showed an INHIBITION of -46.7%.
For O=c1occ(CN2CCCCCC2)c(O)c1CN1CCCCCC1, the INHIBITION was 55.5%.
For CC(=O)NCCNC(=O)c1cc(COc2ccccc2)[nH]n1, the INHIBITION was -173%.
Compound CSCC(CCO)NC(=O)c1cccc(F)c1Cl (stereo unspecified) has an INHIBITION of 9.25%.
For Cc1cc(C)n(C2CN(CC(=O)N(C)Cc3ccsc3)C2)n1, the INHIBITION was 26.5%.
In the case of CC(C)c1cc(CN(C)C(=O)C(C)N2CCc3ccccc3C2)no1 (stereo unspecified), the INHIBITION was -28.5%.
Work on O=C(NC1CCN(CC2CCCC2)C1)N1CCC(OCC2CC2)CC1 (stereo unspecified) yielded an INHIBITION of 64.5%.
Compound CC(C)C[C@H](N)C(=O)N1CCSc2ccccc2C1 has an INHIBITION of 48%.
In the case of CC(C1CCN(Cc2ccc(N(C)C)nc2)CC1)N1CCOCC1 (stereo unspecified), the INHIBITION was -5.43%.
Work on NC(=O)c1cc(C2CCCN(CCCOc3ccc(F)cc3)C2)n[nH]1 (stereo unspecified) yielded an INHIBITION of -96.5%.
Compound CN1C(=O)CCC12CCC(NCc1ccsc1)CC2 (stereo unspecified) has an INHIBITION of -30.4%.
CC1CCCN1C1CCN(C(=O)c2cccc(-c3ccoc3)c2)CC1 (stereo unspecified) was tested, and the INHIBITION was 53.6%.
In the case of Cc1cc(C)n(CCN2CCC(N(C)Cc3noc(C4CC4)n3)C2)n1 (stereo unspecified), the INHIBITION was -148%.
With CC(CCc1ccc(F)c(F)c1)NS(=O)(=O)Cc1ccon1 (stereo unspecified) the INHIBITION was -44.6%.
COCC1CC2(CCN(Cc3ccoc3)CC2)CN1Cc1ccccn1 (stereo unspecified) showed an INHIBITION of 57.2%.
In the case of CS(=O)(=O)CCNC(=O)c1ccc(-c2ccco2)[nH]c1=O, the INHIBITION was -78.3%.
Compound CC1=C[C@@H](CC#N)[C@H](C(C)C)C[C@H]1CC(=O)N1CCN(CCO)CC1 has an INHIBITION of 40%.
Cc1csc2c(C3CCCN(C(=O)CCn4ccnc4)C3)nc(C)n12 (stereo unspecified) was tested, and the INHIBITION was -97.3%.
N[C@@H]1c2ccccc2C2(CCN(c3ncccc3C(F)(F)F)CC2)[C@H]1O gave an INHIBITION of -6.42%.
Compound COC[C@@]12CCC[C@@H]1CN(C(=O)CN(C)C)C2 has an INHIBITION of -1.68%.
O=C(CN1CCOC(Cn2cccn2)C1)NCc1ccco1 (stereo unspecified) was tested, and the INHIBITION was -88.2%.
With Cc1c(CN2CC[C@@H](N3CCC(O)CC3)[C@H](O)C2)[nH]c2ccc(F)cc12 the INHIBITION was -21.9%.
COc1cccc(Cn2cc(N3C(=O)CCC3=O)cn2)c1 gave an INHIBITION of -83.8%.
Work on CN(C)C(=O)c1cnn2c1OCCC2 yielded an INHIBITION of -117%.
O=c1cc(C2CCNCC2)nc(Cc2cccc(Cl)c2)[nH]1 gave an INHIBITION of -25.9%.
For Cc1oc(C)c(C(=O)NCc2ccccc2S(=O)(=O)N(C)C)c1C, the INHIBITION was -57.1%.
Compound CC(C)COC(=O)N1CC(=O)N(CCc2ccccc2)CC(O)C1 (stereo unspecified) has an INHIBITION of -47.8%.
For CC1CCCN1C1CCN(C(=O)c2cccc(F)c2)CC1 (stereo unspecified), the INHIBITION was -14.6%.
Cc1ccc(C(=O)N2CCCCC2CN(C)C)cc1 (stereo unspecified) showed an INHIBITION of -58.9%.
COCCCC1CCCN(Cc2c(C)ccc3ncccc23)C1 (stereo unspecified) was tested, and the INHIBITION was 37.2%.
Cc1cc2ccccc2n1CCC(=O)N1CCCC(O)(CN(C)C)CC1 (stereo unspecified) was tested, and the INHIBITION was 55.2%.
CC1(C(=O)NCc2cccnc2Oc2ccc(F)cc2F)CCCNC1 (stereo unspecified) was tested, and the INHIBITION was 21.1%.
CC(C)C(=O)N1CCC([C@@H]2C[C@H](C(F)F)n3ncnc3N2)CC1 was tested, and the INHIBITION was 12.2%.
COCCN1CCN(Cc2cccc(C(=O)N(C)C)c2)CC1 gave an INHIBITION of 7.48%.
Clc1ccc(N2CCN(CCCN3CCCCC3)CC2)nc1 gave an INHIBITION of 69.2%.
CNc1cc(C)nc(C2COCCN2Cc2csc(C)n2)n1 (stereo unspecified) showed an INHIBITION of -146%.
Work on O=C(c1ccc(COc2ccc(Cl)cc2)o1)N1N=CCC1(O)C(F)(F)F (stereo unspecified) yielded an INHIBITION of -121%.
In the case of CC(=O)N1CCC(c2ccnc(Nc3cncnc3)n2)CC1, the INHIBITION was -18.6%.
Work on Cc1oc(C)c(C(=O)NCc2ccccc2CN(C)C)c1C yielded an INHIBITION of 57.3%.
CC1CCN(S(=O)(=O)c2cccnc2)c2ccccc2S1 (stereo unspecified) was tested, and the INHIBITION was 55%.
CC(C)(C)OC(=O)NC(C)(C(N)=O)c1cccc(Cl)c1 (stereo unspecified) showed an INHIBITION of -135%.
O=C(CCC(F)(F)F)N1CCCC(CO)(CC2CC2)C1 (stereo unspecified) showed an INHIBITION of -11.2%.
With CCN1CCN(CCNC(=O)c2ccn(-c3ccc(F)cc3)n2)CC1 the INHIBITION was -11.4%.
For Cc1ccc2c(c1)C(NCc1nccn1Cc1ccccc1)CCCO2 (stereo unspecified), the INHIBITION was 35.8%.
In the case of CC(C)c1nc(CN2CCCC2Cn2cncn2)no1 (stereo unspecified), the INHIBITION was -59.5%.
Compound Cc1nccn1CCCn1cncc1-c1ccc2c(c1)CC(C)N2C (stereo unspecified) has an INHIBITION of 49.8%.
With Cc1ccc(-c2cc(C(=O)NCCCc3csc(N)n3)[nH]n2)s1 the INHIBITION was 66.5%.
Work on CNc1nc(N2CCN(C3CCCCC3)C(CCO)C2)nc2c1CCC2 (stereo unspecified) yielded an INHIBITION of -32.3%.
Cc1noc(CN(C)CC2CCCN(CCc3ccc(Cl)cc3)C2)n1 (stereo unspecified) was tested, and the INHIBITION was -72.6%.
Cc1ccc(Br)cc1NC(=O)NC1CCC2(C1)OCCO2 (stereo unspecified) was tested, and the INHIBITION was -96.9%.
Compound CC1c2ncc(CN3CCN(C)CC3)n2CCN1Cc1ccccn1 (stereo unspecified) has an INHIBITION of -124%.
Clc1cc(NCc2nccs2)nc2[nH]ccc12 showed an INHIBITION of -72%.
Work on CS(=O)(=O)N1CC2(CCN(C(=O)c3ccncc3)CC2)c2ccccc21 yielded an INHIBITION of -67.5%.
In the case of Cc1nc(C)n(CC2CCCCN2Cc2nc(-c3ccco3)no2)n1 (stereo unspecified), the INHIBITION was 61.7%.
Compound COCCN1C[C@@H]2CN(C(=O)CC3CC3)C[C@@H]2C1=O has an INHIBITION of 53.5%.
Cc1cc(C(=O)N2CCCC3(COCCN(CCN(C)C)C3)C2)no1 (stereo unspecified) gave an INHIBITION of -49.7%.
In the case of CN(C)C(=O)CC1CC2(CCN(Cc3ccsc3)CC2)c2ccccc21 (stereo unspecified), the INHIBITION was 14.2%.
Compound Cc1noc(C)c1CN1CCO[C@H]2CN(Cc3cccc(F)c3)C[C@H]21 has an INHIBITION of -32.1%.
In the case of CC(CNC1CCN(c2ccccn2)CC1)Oc1ccc(F)cc1 (stereo unspecified), the INHIBITION was 49.1%.
Nc1cc(-c2cccs2)nn(CC(=O)N2CCc3ccccc32)c1=O showed an INHIBITION of -13.9%.
Compound CN(C)C(=O)Cc1nc(CN2CCOC(Cn3cccn3)C2)cs1 (stereo unspecified) has an INHIBITION of -56%.
Cc1nc(CNCc2c(C)nn(C)c2N2CCOCC2)cs1 gave an INHIBITION of 27.5%.
Work on Cc1ccc(CNCC2CCCN2c2cccnn2)s1 (stereo unspecified) yielded an INHIBITION of 46.6%.
Cc1ccc(CN2CCCC3(CCN(Cc4ccoc4)CC3)C2)cc1 showed an INHIBITION of 79.8%.
In the case of OC(CNc1ncnc2c1CCNCC2)C(F)(F)F (stereo unspecified), the INHIBITION was -178%.
CCCn1nccc1-c1cc(C2CCN(S(C)(=O)=O)CC2)ccn1 was tested, and the INHIBITION was -114%.
CN(C)c1ccc(C(=O)N2CCCC(n3cccn3)C2)cn1 (stereo unspecified) was tested, and the INHIBITION was -240%.
With COCCNc1nc2c(c(NCC3CCOC3)n1)CCNCC2 (stereo unspecified) the INHIBITION was -47.9%.
CCc1ccccc1Nc1noc2c1CN(C(=O)CNC(C)=O)CC2 was tested, and the INHIBITION was 45.1%.
CCn1cnnc1C1CCN(C(=O)c2cnn(C(C)(C)C)c2)CC1 was tested, and the INHIBITION was -133%.
Work on CCCc1cncnc1N1CCC(NCc2ccncc2)CC1 yielded an INHIBITION of 66.1%.
Cc1cc(N(C)CCN(C)C2CCCC2)n2nc(C)cc2n1 was tested, and the INHIBITION was 55.7%.
With CCCc1cc(N2CCC(NCC3(O)CCN(C)CC3)CC2)nc(C)n1 the INHIBITION was 51.2%.
With c1ccc(N2CCC(NCc3cccc4cn[nH]c34)C2)cc1 (stereo unspecified) the INHIBITION was -37.2%.
CN1CCCCC1c1ncc2c(n1)CCN(Cc1ccccc1Cl)C2 (stereo unspecified) was tested, and the INHIBITION was 41.5%.
CCCc1nc(N2CCCN(c3ncccn3)CC2)c2cnn(C)c2n1 gave an INHIBITION of -2.15%.
Compound COC[C@@]12CCO[C@@H]1CCN(Cc1ccc(C)s1)C2 has an INHIBITION of -35.8%.
With CCCN1CCC(CNC(=O)C2(c3cc(C)cc(C)c3)CCC2)C1 (stereo unspecified) the INHIBITION was 41.6%.
Compound Cc1cccc(CNC2CCCc3c2cnn3Cc2ccccc2)c1 (stereo unspecified) has an INHIBITION of 65.9%.
CC(C(=O)N1CCc2sccc2C1)N1CCCN(C2CC2)CC1 (stereo unspecified) showed an INHIBITION of 22.7%.
For CN(C)CCN1CCOCC2(CCCN(C(=O)c3ccccn3)C2)C1 (stereo unspecified), the INHIBITION was -26.3%.
Cc1cccc(C(=O)N2CCO[C@H]3[C@H](OCCN(C)C)CC[C@@H]32)n1 gave an INHIBITION of -57.1%.
Compound Cn1nccc1C(=O)Nc1cc(C(F)(F)F)c[nH]c1=O has an INHIBITION of 56.5%.
In the case of CN(C)c1nc2c(c(N(C)Cc3n[nH]c4c3CCCCC4)n1)CCNC2, the INHIBITION was 40%.
With N#Cc1ccc(CN2CCCC3(Cc4ccccc4CNC3=O)C2)cc1 (stereo unspecified) the INHIBITION was 10.7%.
Work on COCCC1CN(c2nc(-c3ccccc3)nc3c2CCNC3)CCO1 (stereo unspecified) yielded an INHIBITION of -21.7%.
Work on O=C(O)CCC(=O)N1CCN(CC2CC2)c2ncccc2C1 yielded an INHIBITION of -23.3%.
COc1ccccc1COCC(O)CN(C)Cc1cccc(Cl)c1 (stereo unspecified) showed an INHIBITION of -93.4%.
With Cc1nc(CN(C)C2CCN(Cc3c(C)noc3C)C2)no1 (stereo unspecified) the INHIBITION was -19.4%.
CCC(=O)N1CC[C@H]2[C@H](C[C@@H](Cn3cccn3)N2c2nccs2)C1 was tested, and the INHIBITION was -13.4%.
Cc1cccn2cc(CN3CCCC(c4noc(C5CC5)n4)C3)nc12 (stereo unspecified) showed an INHIBITION of 54.6%.
O=C(Cn1cc(I)cn1)N1CCCCCC1 was tested, and the INHIBITION was -34.7%.
COc1ccc(-c2nc(CCNC(=O)NC3CCC(O)CC3)co2)cc1 (stereo unspecified) gave an INHIBITION of -13.7%.
Cc1ccccc1OCC1CCCN(c2cc(N)nc(N)n2)C1 (stereo unspecified) gave an INHIBITION of 44.5%.
Work on Cc1nn(CC(F)F)c2c1c(C(F)F)cc(=O)n2CC(=O)O yielded an INHIBITION of -111.45%.
Work on Cc1noc(C)c1CN1CCN(C(C)c2nc(C3CC3)no2)CC1 (stereo unspecified) yielded an INHIBITION of -77.5%.
In the case of CCc1nc(C)cn1C(=O)Nc1ccc(F)cc1, the INHIBITION was -11.7%.
In the case of COc1cc(Cl)cc(CN2CCCC(N3CCCC3)C2)c1OC (stereo unspecified), the INHIBITION was 64.1%.
O=C(CCn1ccc2cc(Br)ccc21)NC[C@@H]1CCCN2CCCC[C@H]12 showed an INHIBITION of 67.1%.
In the case of NC(=O)CCNCc1c(Cl)cccc1N1CCCC1, the INHIBITION was 66.4%.
O=C(CO)N1CCCC2(CCN(c3ccsc3)C2=O)C1 (stereo unspecified) showed an INHIBITION of -104%.
For Cc1ccc(S(=O)(=O)N2C[C@H](C3CC3)[C@@H](N)C2)cc1F, the INHIBITION was 14.8%.
Compound CCC(NC(=O)COC)c1ccccc1OCC(=O)N1CCCC1 (stereo unspecified) has an INHIBITION of -191%.
CC(=O)N1CCN(c2ccccc2CNc2cc(F)cc(F)c2)CC1 was tested, and the INHIBITION was 14%.
Cc1cc(CN(C)C(C(=O)O)c2ccc(C(C)(C)C)cc2)on1 (stereo unspecified) gave an INHIBITION of -96.1%.
